Experimental data as given in the supplement of paper PMC10849652.
The full data set covers some 7,900 targets. This sample favours those with a hit. About 0.6% of all pairs of compound and target were hits. Values without a mark were called inactive.

compound: Cc1sc2c(c1C)C(c1ccc(Cl)cc1)=N[C@@H](CC(=O)OC(C)(C)C)c1nnc(C)n1-2; assay: log2 fold change, soluble protein after heating vs DMSO (PISA); higher = thermal stabilisation; K562 cells, 10 uM, 30 min; active = over 0.2 and 3.5 SD of the protein, either way, in both replicates (recomputed)
In short: (§1)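 Values are thermal stability changes relative to control samples and are taken from duplicates. They are stated as log2 fold changes. Before quantification by TMTpro 16plex LC-MS/MS with equalised channel sums, K562 cells at 2×10^6 cells/mL were treated with 10 μM compound for 30 min, heated in aliquots for 3 min across 48°C-58°C, pooled, extracted in PBS with 0.5% NP-40 at 4°C, and centrifuged at 21,000xg for 90 min to give the soluble supernatant.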

Chain of UniProt P07686 (P07686 whole entry, looked up): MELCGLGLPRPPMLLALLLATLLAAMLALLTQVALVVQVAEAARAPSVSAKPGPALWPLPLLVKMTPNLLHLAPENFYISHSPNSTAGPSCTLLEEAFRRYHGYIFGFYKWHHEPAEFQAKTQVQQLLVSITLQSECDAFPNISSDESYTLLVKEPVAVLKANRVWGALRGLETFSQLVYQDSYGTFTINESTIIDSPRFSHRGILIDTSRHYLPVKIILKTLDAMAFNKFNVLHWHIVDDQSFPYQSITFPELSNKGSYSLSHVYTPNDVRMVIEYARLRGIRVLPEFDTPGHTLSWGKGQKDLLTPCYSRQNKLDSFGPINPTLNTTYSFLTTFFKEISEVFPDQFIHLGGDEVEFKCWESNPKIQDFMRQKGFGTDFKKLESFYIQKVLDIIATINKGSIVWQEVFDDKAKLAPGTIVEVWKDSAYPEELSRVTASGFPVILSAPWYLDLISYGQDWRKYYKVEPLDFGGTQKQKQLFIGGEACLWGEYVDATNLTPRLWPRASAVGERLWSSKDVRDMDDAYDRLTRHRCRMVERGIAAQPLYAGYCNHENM
Chain of UniProt Q92538 (Q92538 whole entry, looked up): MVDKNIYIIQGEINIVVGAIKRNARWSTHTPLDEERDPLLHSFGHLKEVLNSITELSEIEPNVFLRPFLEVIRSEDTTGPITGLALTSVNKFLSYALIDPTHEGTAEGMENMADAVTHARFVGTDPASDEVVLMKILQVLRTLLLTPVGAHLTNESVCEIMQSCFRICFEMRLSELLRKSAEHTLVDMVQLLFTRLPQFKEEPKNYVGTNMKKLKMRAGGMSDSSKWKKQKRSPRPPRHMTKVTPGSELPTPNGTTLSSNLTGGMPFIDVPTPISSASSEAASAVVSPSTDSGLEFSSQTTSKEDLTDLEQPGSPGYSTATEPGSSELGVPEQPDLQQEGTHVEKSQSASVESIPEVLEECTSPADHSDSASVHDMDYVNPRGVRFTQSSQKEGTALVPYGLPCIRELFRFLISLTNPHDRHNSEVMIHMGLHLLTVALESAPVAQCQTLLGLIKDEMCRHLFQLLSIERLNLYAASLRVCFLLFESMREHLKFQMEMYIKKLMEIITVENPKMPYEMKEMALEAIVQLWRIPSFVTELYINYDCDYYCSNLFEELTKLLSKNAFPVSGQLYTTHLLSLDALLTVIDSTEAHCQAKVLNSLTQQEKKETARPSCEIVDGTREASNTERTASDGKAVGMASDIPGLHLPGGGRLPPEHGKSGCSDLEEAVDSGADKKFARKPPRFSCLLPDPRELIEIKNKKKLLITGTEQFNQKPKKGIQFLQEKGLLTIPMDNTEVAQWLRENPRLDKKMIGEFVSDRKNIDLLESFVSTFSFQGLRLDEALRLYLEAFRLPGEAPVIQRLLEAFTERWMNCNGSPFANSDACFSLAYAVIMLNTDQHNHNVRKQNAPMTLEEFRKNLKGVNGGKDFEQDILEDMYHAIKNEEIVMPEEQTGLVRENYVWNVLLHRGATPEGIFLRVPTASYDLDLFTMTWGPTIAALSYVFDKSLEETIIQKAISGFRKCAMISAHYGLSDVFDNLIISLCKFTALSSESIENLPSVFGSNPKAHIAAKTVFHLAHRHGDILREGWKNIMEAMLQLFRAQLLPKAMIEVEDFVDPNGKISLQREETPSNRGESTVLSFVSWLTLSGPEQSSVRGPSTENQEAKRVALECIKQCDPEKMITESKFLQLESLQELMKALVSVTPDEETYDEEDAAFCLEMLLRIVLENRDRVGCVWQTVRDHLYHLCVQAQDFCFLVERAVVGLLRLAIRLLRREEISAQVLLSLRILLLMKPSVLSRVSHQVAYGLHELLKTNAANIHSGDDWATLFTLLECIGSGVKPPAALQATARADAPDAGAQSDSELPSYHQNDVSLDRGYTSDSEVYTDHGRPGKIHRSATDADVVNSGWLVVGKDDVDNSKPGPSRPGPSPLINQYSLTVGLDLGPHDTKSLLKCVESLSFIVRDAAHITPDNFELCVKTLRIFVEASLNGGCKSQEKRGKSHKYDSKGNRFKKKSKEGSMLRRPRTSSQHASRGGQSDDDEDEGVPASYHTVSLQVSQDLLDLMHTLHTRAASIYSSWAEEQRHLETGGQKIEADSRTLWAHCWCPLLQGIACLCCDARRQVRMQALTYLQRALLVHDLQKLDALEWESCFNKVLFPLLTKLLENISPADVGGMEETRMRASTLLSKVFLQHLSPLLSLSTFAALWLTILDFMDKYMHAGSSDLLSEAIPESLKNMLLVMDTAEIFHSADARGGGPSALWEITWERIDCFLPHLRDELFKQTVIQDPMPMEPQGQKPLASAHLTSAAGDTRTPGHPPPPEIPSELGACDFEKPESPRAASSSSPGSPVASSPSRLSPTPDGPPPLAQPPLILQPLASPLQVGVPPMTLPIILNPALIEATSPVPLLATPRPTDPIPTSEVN
Chain of UniProt Q7Z4H3 (Q7Z4H3 whole entry, looked up): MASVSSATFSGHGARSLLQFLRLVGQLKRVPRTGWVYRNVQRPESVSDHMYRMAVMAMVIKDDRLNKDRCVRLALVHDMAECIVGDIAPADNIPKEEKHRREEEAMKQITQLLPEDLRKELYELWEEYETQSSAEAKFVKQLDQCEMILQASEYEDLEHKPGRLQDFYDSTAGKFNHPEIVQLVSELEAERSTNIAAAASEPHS
Chain of UniProt Q6Y7W6 (Q6Y7W6 whole entry, looked up): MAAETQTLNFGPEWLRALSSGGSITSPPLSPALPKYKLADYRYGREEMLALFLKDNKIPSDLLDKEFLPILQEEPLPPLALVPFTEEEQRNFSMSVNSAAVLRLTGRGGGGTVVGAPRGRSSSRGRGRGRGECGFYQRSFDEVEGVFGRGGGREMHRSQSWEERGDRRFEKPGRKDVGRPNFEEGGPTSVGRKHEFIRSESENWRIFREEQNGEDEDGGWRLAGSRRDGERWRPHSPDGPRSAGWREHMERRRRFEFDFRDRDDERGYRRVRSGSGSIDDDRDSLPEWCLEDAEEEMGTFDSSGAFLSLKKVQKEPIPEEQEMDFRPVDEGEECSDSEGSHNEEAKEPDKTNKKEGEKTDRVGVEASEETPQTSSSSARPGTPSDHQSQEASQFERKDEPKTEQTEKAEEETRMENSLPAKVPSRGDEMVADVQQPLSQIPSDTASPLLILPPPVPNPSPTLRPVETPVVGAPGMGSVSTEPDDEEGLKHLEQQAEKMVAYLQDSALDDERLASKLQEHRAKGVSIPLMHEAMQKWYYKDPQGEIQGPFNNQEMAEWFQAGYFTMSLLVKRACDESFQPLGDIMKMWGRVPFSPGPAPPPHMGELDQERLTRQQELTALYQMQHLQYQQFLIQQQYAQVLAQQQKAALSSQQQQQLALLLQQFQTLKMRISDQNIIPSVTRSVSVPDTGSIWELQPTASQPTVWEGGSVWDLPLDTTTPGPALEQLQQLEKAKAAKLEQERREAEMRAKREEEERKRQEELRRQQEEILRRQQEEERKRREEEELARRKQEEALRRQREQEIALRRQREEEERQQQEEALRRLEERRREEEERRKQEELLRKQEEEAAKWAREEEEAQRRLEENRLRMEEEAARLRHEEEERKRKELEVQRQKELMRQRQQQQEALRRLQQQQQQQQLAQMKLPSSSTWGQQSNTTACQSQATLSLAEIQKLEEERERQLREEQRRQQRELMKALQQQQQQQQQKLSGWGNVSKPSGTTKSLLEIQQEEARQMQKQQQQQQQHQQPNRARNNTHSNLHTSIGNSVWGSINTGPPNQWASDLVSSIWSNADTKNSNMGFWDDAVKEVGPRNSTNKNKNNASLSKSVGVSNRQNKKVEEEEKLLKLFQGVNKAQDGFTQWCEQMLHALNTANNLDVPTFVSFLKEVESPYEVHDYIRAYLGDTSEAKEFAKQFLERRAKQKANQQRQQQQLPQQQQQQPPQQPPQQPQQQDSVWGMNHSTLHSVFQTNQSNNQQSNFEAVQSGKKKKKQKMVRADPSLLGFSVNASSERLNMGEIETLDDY
Chain of UniProt O43427 (O43427 whole entry, looked up): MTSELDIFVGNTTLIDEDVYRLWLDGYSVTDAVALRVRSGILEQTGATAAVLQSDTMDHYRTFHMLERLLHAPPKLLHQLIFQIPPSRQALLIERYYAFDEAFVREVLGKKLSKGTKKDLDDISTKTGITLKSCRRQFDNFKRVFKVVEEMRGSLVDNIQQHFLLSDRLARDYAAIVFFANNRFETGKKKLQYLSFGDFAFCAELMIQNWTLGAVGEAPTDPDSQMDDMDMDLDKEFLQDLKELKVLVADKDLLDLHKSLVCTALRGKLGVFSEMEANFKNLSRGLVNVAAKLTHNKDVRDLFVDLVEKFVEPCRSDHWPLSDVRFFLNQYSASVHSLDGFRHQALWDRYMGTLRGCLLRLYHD
Chain of UniProt Q8N2G8 (Q8N2G8 whole entry, looked up): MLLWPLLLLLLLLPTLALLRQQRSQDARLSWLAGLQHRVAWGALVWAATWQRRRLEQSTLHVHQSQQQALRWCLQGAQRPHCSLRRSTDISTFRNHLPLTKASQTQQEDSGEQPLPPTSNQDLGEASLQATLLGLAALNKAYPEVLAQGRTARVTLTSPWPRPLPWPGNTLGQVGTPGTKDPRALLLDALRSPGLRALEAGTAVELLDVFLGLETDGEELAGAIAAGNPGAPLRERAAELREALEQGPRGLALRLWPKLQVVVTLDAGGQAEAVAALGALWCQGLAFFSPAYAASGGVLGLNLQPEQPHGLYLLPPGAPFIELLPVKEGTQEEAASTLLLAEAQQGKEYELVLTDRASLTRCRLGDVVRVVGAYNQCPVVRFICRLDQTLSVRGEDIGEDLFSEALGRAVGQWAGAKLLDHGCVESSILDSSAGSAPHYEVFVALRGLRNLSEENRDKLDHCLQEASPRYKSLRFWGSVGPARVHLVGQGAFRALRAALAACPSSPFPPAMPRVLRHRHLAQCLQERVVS
Chain of UniProt Q8WXD5 (Q8WXD5 whole entry, looked up): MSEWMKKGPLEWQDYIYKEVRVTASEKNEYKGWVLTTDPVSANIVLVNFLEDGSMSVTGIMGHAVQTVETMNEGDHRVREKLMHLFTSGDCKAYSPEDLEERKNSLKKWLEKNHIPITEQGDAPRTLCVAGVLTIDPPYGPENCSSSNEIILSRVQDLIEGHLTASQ

Target	log2 fold change
GLUD2 (UniProt P49448)	0.047
HIC2 (UniProt Q96JB3)	0.205
GBA2 (UniProt Q9HCG7)	0.034
GNAS (UniProt Q5JWF2)	-0.038
FARS2 (UniProt O95363)	0.069
GLIPR2 (UniProt Q9H4G4)	0.028
FDPS (UniProt P14324)	0.001
FIBP (UniProt O43427)	-0.105
GLRX3 (UniProt O76003)	-0.033
GALC (UniProt P54803)	-0.043
GEMIN6 (UniProt Q8WXD5)	-0.113
HNRNPUL2 (UniProt Q1KMD3)	0.105
HPCAL1 (UniProt P37235)	-0.011
HEXB (UniProt P07686)	-0.008
HNRNPC isoform 2 (UniProt P07910)	0.07
GHDC (UniProt Q8N2G8)	0.031

Target	log2 fold change
FERMT3 (UniProt Q86UX7)	-0.018
IFRD2 isoform 2 (UniProt Q12894)	0.063
GTF2A2 (UniProt P52657)	-0.064
GNL3 (UniProt Q9BVP2)	-0.131
FBXO6 (UniProt Q9NRD1)	-0.041
HDDC2 (UniProt Q7Z4H3)	-0.071
GBF1 (UniProt Q92538)	-0.005
HIST2H2BF isoform 2 (UniProt Q5QNW6)	-0.082
FANCI (UniProt Q9NVI1)	-0.008
GIGYF2 (UniProt Q6Y7W6)	0.012
FBL (UniProt P22087)	0.18
GGA2 (UniProt Q9UJY4)	0.041
HDAC1 (UniProt Q13547)	0.03
HNRNPUL1 (UniProt Q9BUJ2)	0.07
FDFT1 (UniProt P37268)	0.109

compound: c1ccc([C@@H]2C[C@H]2NC2CCNCC2)cc1; assay: as above
In short: as §1

Target	log2 fold change
GLUD2 (UniProt P49448)	-0.005
HIC2 (UniProt Q96JB3)	0.078
GBA2 (UniProt Q9HCG7)	0.023
GNAS (UniProt Q5JWF2)	0.013
FARS2 (UniProt O95363)	-0.018
GLIPR2 (UniProt Q9H4G4)	-0.017
FDPS (UniProt P14324)	-0.121
FIBP (UniProt O43427)	-0.011
GLRX3 (UniProt O76003)	-0.018
GALC (UniProt P54803)	0.006
GEMIN6 (UniProt Q8WXD5)	-0.063
HNRNPUL2 (UniProt Q1KMD3)	0.04
HPCAL1 (UniProt P37235)	0.032
HEXB (UniProt P07686)	0.016
HNRNPC isoform 2 (UniProt P07910)	0.139
GHDC (UniProt Q8N2G8)	-0.019

Target	log2 fold change
FERMT3 (UniProt Q86UX7)	-0.019
IFRD2 isoform 2 (UniProt Q12894)	0.061
GTF2A2 (UniProt P52657)	-0.017
GNL3 (UniProt Q9BVP2)	-0.053
FBXO6 (UniProt Q9NRD1)	-0.032
HDDC2 (UniProt Q7Z4H3)	-0.038
GBF1 (UniProt Q92538)	0.003
HIST2H2BF isoform 2 (UniProt Q5QNW6)	0.125
FANCI (UniProt Q9NVI1)	-0.037
GIGYF2 (UniProt Q6Y7W6)	-0.046
FBL (UniProt P22087)	0.074
GGA2 (UniProt Q9UJY4)	-0.047
HDAC1 (UniProt Q13547)	0.154
HNRNPUL1 (UniProt Q9BUJ2)	0.058
FDFT1 (UniProt P37268)	-0.021
